From PubChem BioAssay AID652062 (Broad Institute, 2013)
Screen size: about 1,400 compounds; about 1,100 (79%) were called active.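 The calls were made as follows: active = fitted half-maximal concentration of a falling signal no higher than twice the top valid dose in every test run; inconclusive = runs disagree, or flat partial inhibition, or poor fit; inactive = every run inactive: flat, wrong direction, or potency beyond limit.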 So high a share suggests a set chosen from earlier hits. These entries were drawn from the full list. Results with a measured potency or affinity are listed apart.

Assay: HIV-1 AD8 envelope cell-cell fusion blockers – cherry-pick, dose response (AID 652062)
Conditions: HeLa-AD8 Env / CEM-CCR5 cell fusion, luciferase; at 35 µM (top of the series) unless noted

SMILES	activity change, negative = inhibition
CCN(CC)S(=O)(=O)c1ccc(NC2c3ccccc3C(=O)N2Cc2ccc3c(c2)OCO3)cc1 (stereo unspecified)	-25.4%
CCOc1ccc(NC2c3ccccc3C(=O)N2Cc2ccco2)cc1 (stereo unspecified)	51.2%
O=C(Nc1cccc(F)c1)c1cc(S(=O)(=O)N2CCC(C(=O)O)CC2)ccc1F	43.8%
O=C(Nc1ccc(Cl)cc1)C1CCCN(C2=NS(=O)(=O)c3ccccc32)C1 (stereo unspecified)	-27% [at 16 µM]
C[C@H](CO)N1C[C@H](C)[C@@H](CN(C)C(=O)Nc2cccc3ccccc23)OCCCC[C@H](C)Oc2ccc(N(C)C)cc2C1=O	-37.4%
Cc1noc(C)c1NC(=O)N(C)C[C@H]1OCCCC[C@H](C)Oc2ccc(NC(=O)c3ccccc3)cc2C(=O)N([C@H](C)CO)C[C@@H]1C	107%
O=C(N/N=C/c1ccc(-n2ccnc2)cc1)c1cccs1	91.2%
Clc1ccc2c(c1)C1=C(C(c3ccncc3)O2)C(c2ccc(Br)cc2)n2ncnc2N1 (stereo unspecified)	285% [at 16 µM]
NC(Cc1ccc(F)cc1)c1csc(Nc2ccc(C(F)(F)F)cn2)n1 (stereo unspecified)	-26.6% [at 16 µM]
Cc1cccc(/C=N\Nc2cn[nH]c(=O)c2Cl)c1	183%
COc1ccc(OC)c(CN2C(=O)c3ccccc3C2c2nnnn2-c2c(C)cccc2C)c1 (stereo unspecified)	-4.67%
COc1ccc(CCN2C(=O)c3[nH]nc(-c4ccccc4O)c3C2c2cccc(O)c2)cc1OC (stereo unspecified)	4.61%
CN(C(=O)c1cccc(NC(=O)Cc2cccc(NC(=O)C3CCCN(C(=O)C4CCC4)C3)c2)c1)C1CCC1 (stereo unspecified)	49.5%
COc1ccc(-c2nnc(Nc3nc4c(OC)cccc4s3)o2)cc1	-27.2%
O=C(Nc1cccc(F)c1)N[C@@H]1CC[C@H](CCNS(=O)(=O)c2cccc(Cl)c2)O[C@H]1CO	101%
O=C(CCN1CCCCC1)N[C@@H]1CC[C@@H](CCn2cc(-c3ccccc3)nn2)O[C@@H]1CO	-17.1%
O=C(CCN1CCCCC1)N[C@H]1CC[C@H](CCn2cc(-c3ccccc3)nn2)O[C@@H]1CO	-27.5%
O=C(Cc1ccncc1)N[C@H]1CC[C@@H](CCn2cc(-c3ccccc3F)nn2)O[C@@H]1CO	-16.3%
COc1ccccc1S(=O)(=O)n1cc(Cc2ccccc2)c(N)n1	-17%
O=C(C[C@@H]1CC[C@@H](NC(=O)c2ccncc2)[C@H](CO)O1)NCCc1ccncc1	38.7%
COc1ccc(Nc2cc(C)nc(NCc3ccccc3)n2)cc1	-69.2%
C[C@@H]1CN([C@H](C)CO)C(=O)c2cccc(NC(=O)c3ccncc3)c2O[C@@H]1CN(C)Cc1ccc(C(=O)O)cc1	3.82%
C[C@@H]1CN([C@@H](C)CO)C(=O)c2cccc(NC(=O)c3cnccn3)c2O[C@H]1CN(C)Cc1ccc(Cl)c(Cl)c1	142% [at 16 µM]
C[C@@H]1CN([C@@H](C)CO)C(=O)c2cccc(NC(=O)c3ccc(-c4nccs4)cc3)c2O[C@H]1CN(C)CC1CC1	28.5%
Cc1onc(-c2ccccc2)c1C(=O)OCCOc1cccc(Cl)c1	-18.8%
CC1(C)N=C(N)N=C(N)N1CCCCc1ccccc1	3.6%

SMILES	activity change, negative = inhibition
CS(=O)(=O)N1CCN(c2ccccc2NC(=O)C(c2ccccc2)c2ccccc2)CC1	38.4%
O=C(O)C[C@@H]1CC[C@@H](NC(=O)c2ccncc2)[C@H](CO)O1	28.7%
O=C(O)C[C@@H]1C=C[C@@H](NC(=O)Nc2ccccc2)[C@H](CO)O1	11.3%
O=C(O)C[C@@H]1C=C[C@H](NC(=O)Nc2ccccc2)[C@H](CO)O1	-16.5%
Cc1cccc(C)c1N(CC(O)Cn1c2ccccc2c2ccccc21)S(C)(=O)=O (stereo unspecified)	16%
COc1ccccc1C#Cc1ccc2c(c1)O[C@@H](CN(C)Cc1ccncc1)[C@H](C)CN([C@H](C)CO)S2(=O)=O	10.1% [at 16 µM]
C[C@@H]1CN([C@H](C)CO)S(=O)(=O)c2ccc(-c3ccncc3)cc2O[C@@H]1CN(C)Cc1ccc(Oc2ccccc2)cc1	160%
Cc1ccc(-c2ccc3c(c2)O[C@@H](CN(C)Cc2cccnc2)[C@H](C)CN([C@H](C)CO)S3(=O)=O)cc1	-56.7%
COc1ccccc1CN1C(=O)CN(C2CCCCCC2)C(=O)C1c1ccc(F)cc1 (stereo unspecified)	20.3%
Cc1ccc(-n2nc3c(c2NC(=O)c2ccco2)CS(=O)C3)cc1 (stereo unspecified)	-28.9%
COc1ccccc1CN(C)C(=O)CN1CCN(C(=O)c2cccs2)CC1	-1.14%
O=C(C[C@@H]1C[C@H]2c3cc(NC(=O)NC4CCCCC4)ccc3O[C@H]2[C@@H](CO)O1)NCc1ccncc1	17.5%
O=C(C[C@@H]1C[C@H]2c3cc(NC(=O)C4CCOCC4)ccc3O[C@H]2[C@@H](CO)O1)NCc1ccccc1	37.3%
O=C(C[C@@H]1C[C@@H]2c3cc(NC(=O)C4CCC4)ccc3O[C@@H]2[C@@H](CO)O1)NCC(F)(F)F	37%
O=C(C[C@H]1C[C@@H]2c3cc(NC(=O)C4CCC4)ccc3O[C@@H]2[C@@H](CO)O1)NCc1ccc2c(c1)OCO2	25.6%
O=C(C[C@@H]1C[C@@H]2c3cc(NC(=O)C4CCOCC4)ccc3O[C@@H]2[C@H](CO)O1)NCCc1ccccc1	-21%
O=C(C[C@@H]1C[C@@H]2c3cc(NC(=O)C4CCC4)ccc3O[C@@H]2[C@@H](CO)O1)NCc1ccc2c(c1)OCO2	48.6%
CN(C)C(=O)C[C@H]1C[C@@H]2c3cc(NC(=O)NC4CCCCC4)ccc3O[C@@H]2[C@H](CO)O1	-20.7%
O=C(C[C@H]1C[C@@H]2c3cc(NC(=O)C4CCC4)ccc3O[C@@H]2[C@@H](CO)O1)NCC(F)(F)F	7.19%
O=C(C[C@H]1C[C@H]2c3cc(NC(=O)Cc4ccncc4)ccc3O[C@H]2[C@@H](CO)O1)NCc1ccncc1	20.8%
O=C(C[C@@H]1C[C@@H]2c3cc(NC(=O)c4ccc5c(c4)OCO5)ccc3O[C@@H]2[C@@H](CO)O1)NCc1ccc(Oc2ccccc2)cc1	0.613% [at 16 µM]
O=C(C[C@@H]1C[C@@H]2c3cc(NC(=O)Nc4ccccc4)ccc3O[C@@H]2[C@@H](CO)O1)NCc1ccccc1	42.6% [at 30 µM]
O=C(C[C@H]1C[C@H]2c3cc(NC(=O)C4CCC4)ccc3O[C@H]2[C@@H](CO)O1)NCc1ccc2c(c1)OCO2	38.8% [at 30 µM]
COc1ccc(S(=O)(=O)N(C)C[C@@H]2Oc3ccc(NC(=O)C4CCCCC4)cc3CC(=O)N([C@@H](C)CO)C[C@@H]2C)cc1	5.28% [at 16 µM]
O=C(N[C@@H]1CC[C@H](CCNS(=O)(=O)c2ccc(F)cc2)O[C@@H]1CO)C1CC1	21.6%
C[C@H]1NC(=O)[C@@]2(C)[C@H](c3ccccc3)[C@H]3COc4ccccc4[C@@H]3N2C1=O	80.3%

SMILES	activity change, negative = inhibition
C[C@@]12C(=O)N(Cc3ccco3)CC(=O)N1[C@H]1c3ccccc3OC[C@@H]1[C@@H]2c1ccccc1	2.22%
COc1cc2c(cc1OC)C(=O)N1[C@H]3c4cc(Cl)ccc4OC[C@@H]3[C@H](c3ccccc3)[C@]1(C)C(=O)N2	-26.3%
Cc1cc(Cl)ccc1OCC(=O)NNC(=O)C1CSC2(C)CCC(=O)N12 (stereo unspecified)	1.11%
COc1ccc([Si](C)(C)[C@H]2[C@H](CCO)O[C@@]3(C(=O)N(Cc4cccc(N5CCOC5=O)c4)c4ccccc43)[C@@H]2C)cc1	108%
COc1ccc(S(=O)(=O)N2CCCCC2)cc1NC(=O)CN(Cc1ccco1)Cc1ccco1	-14.6%
COc1ccc(S(=O)(=O)N2CCCCC2)cc1NC(=O)CCCOc1ccc(C)cc1	3.18%
CCCCCCOc1ccc(OC(=O)c2ccncc2)cc1	-6.3%
COc1ccc(-c2c(C)nn3c(C(F)(F)F)cc(C)nc23)cc1	123%
CSc1ncccc1C(=O)OCC(=O)Nc1ccc(C)c(S(=O)(=O)N2CCOCC2)c1	-12.3% [at 16 µM]
O=C(COC(=O)c1cc(S(=O)(=O)N2CCOCC2)ccc1O)NCc1ccc2c(c1)OCO2	28.5%
CC(=O)Nc1ccc(C(=O)OCC(=O)NC(=O)NCc2ccccc2)cc1	16.9%
CO[C@H]1CN(C)C(=O)c2ccc(NC(=O)Nc3cccc(F)c3)cc2OC[C@@H](C)N(C(C)=O)C[C@H]1C	72.4%
CCCC(=O)Nc1ccc2c(c1)OC[C@H](C)N(C(=O)CN(C)C)C[C@@H](C)[C@H](OC)CN(C)C2=O	-2.16%
COCC(=O)Nc1ccc2c(c1)C(=O)N(C)C[C@@H](OC)[C@H](C)CN(C(C)=O)[C@H](C)CO2	28.2%
CO[C@H]1CN(C)C(=O)c2cc(NC(=O)c3ccc(F)cc3)ccc2OC[C@H](C)N(C(=O)CN(C)C)C[C@@H]1C	6.3%
CO[C@H]1CN(C)C(=O)c2ccc(NC(=O)Nc3cccc(F)c3)cc2OC[C@H](C)NC[C@H]1C	25.2%
CCc1ccc(C(=O)CN2C(=O)NC(C)(c3ccc(C)cc3)C2=O)cc1 (stereo unspecified)	-27.5%
COc1cccc(S(=O)(=O)N(C)C[C@H]2Oc3cc(C4=CCCC4)ccc3S(=O)(=O)N([C@H](C)CO)C[C@@H]2C)c1	27.1%
C[C@H]1CN([C@@H](C)CO)C(=O)Cc2cc(NS(=O)(=O)c3ccccc3)ccc2O[C@@H]1CN(C)Cc1ccc(Cl)c(Cl)c1	-28.9%
C[C@@H]1CN([C@H](C)CO)C(=O)c2cc(NS(=O)(=O)c3ccc(F)cc3)ccc2O[C@H]1CN(C)Cc1ccc(C(F)(F)F)cc1	-13.8%
COc1ccccc1S(=O)(=O)N[C@H]1CC[C@H](CC(=O)N2CCN(C)CC2)O[C@H]1CO	-27.9%
COc1ccc(-c2cn(CC[C@H]3CC[C@H](NS(=O)(=O)c4ccccc4C)[C@H](CO)O3)nn2)cc1	2.4%
COc1ccc(S(=O)(=O)N[C@@H]2CC[C@@H](CC(=O)NCCc3ccncc3)O[C@@H]2CO)cc1	-13%
CNC[C@H]1Oc2c(NC(=O)Nc3ccc4c(c3)OCO4)cccc2C(=O)N([C@H](C)CO)C[C@@H]1C	65.2%
